Screens (PubChem BioAssay)
Hits are enriched below; roughly 19% of the tested compounds scored in any of these assays.
HT1080 IDH1KD tx: qHTS for induction of synthetic lethality in tumor cells producing 2HG: qHTS for the HT-1080-IDH1KD cell line; 360,000 compounds, 2% hits; Potency, µM (doses to about 46.1 µM), for inactives: at the top dose activity, negative = toxicity, actives largely listed as cytotoxic; HT-1080 IDH1 knockdown viability, ATP luminescence, 48 h;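 note: potency is the fitted concentration of half-maximal effect; 0% = DMSO wells and -100% = cell-free medium wells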
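In this qHTS, HT-1080 cells depleted of IDH1 are exposed for 48 h at 37 °C to compound titrations. Toxicity is scored from CellTiter-Glo luminescence, with DMSO as full viability and medium alone as none.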
TDP1 cell CPT: qHTS for Inhibitors of human tyrosyl-DNA phosphodiesterase 1 (TDP1): qHTS in cells in presence of CPT | Potency, µM (top dose mostly 46.2 µM), for inactives: at the top dose activity change, negative = growth inhibition, hits mostly inhibitors | 420,000 compounds, 12% hits | chicken DT40 Tdp1-/-;hTDP1 cells + 20 nM CPT, ATP luminescence, 48 h | AID 686979, 2013; note: potency is the fitted concentration of half-maximal effect; nearly all actives have a fitted effect of over 55% in size
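Chicken DT40 Tdp1-/- cells complemented with human TDP1, 400 cells/well, exposed to compounds plus 20 nM camptothecin for at least 48 h at 37 C; viability read as ATP content by CellTiter-Glo luminescence.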
IL-1B inflam inh: qHTS for Inhibitors of Inflammasome Signaling: IL-1-beta AlphaLISA Primary Screen. 360,000 compounds, 4.7% hits. activity change, % at 57.5 µM. THP-1 LPS/ATP IL-1B secretion, AlphaLISA, 16 h; hits give low values; in the data active = activity change below about -50%; inconclusive = mostly about -30% to -49%
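Secreted IL-1B measured by AlphaLISA bead assay after 16 h compound exposure of THP-1 cells; compounds (final up to 57.5 uM) added 1 h before LPS (250 ng/mL) and ATP (1.25 mM) stimulation; lower signal means less secretion.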
DT40 TDP1 no CPT: qHTS for Inhibitors of human tyrosyl-DNA phosphodiesterase 1 (TDP1): qHTS in cells in absence of CPT; 420,000 compounds, 15% hits; DT40 Tdp1-/- hTDP1 cells, no CPT, ATP luminescence, 48 h; Potency, µM (series often up to 46.2 µM), for the others: at the top dose activity change, negative = growth inhibition, hits mostly inhibitors; note: potency is the fitted concentration of half-maximal effect; nearly all actives have a fitted effect of over 55% in size
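Compound effects on proliferation are scored in DT40 Tdp1-/-;hTDP1 cells in the absence of CPT. ATP levels (CellTiter-Glo luminescence) are recorded after a ≥48 hr, 37 °C incubation.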
HT1080-NT tox: qHTS for induction of synthetic lethality in tumor cells producing 2HG: qHTS for the HT-1080-NT fibrosarcoma cell line; HT-1080-NT fibrosarcoma viability, CellTiter-Glo ATP luminescence, 48 h; Potency, µM (titrated, usually from 46.1 µM), for the others: at the highest dose activity, negative = less viability, most hits filed as cytotoxic; 360,000 compounds, 1.6% hits;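 note: NT is the 2HG producing partner of a matched IDH1 knockdown line; potency is the fitted concentration of half-maximal effect; 0% = DMSO-treated cells and -100% = media-only wells without cells; nearly all actives have a fitted effect of over 55% in size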
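Compounds were tested in concentration-response format on HT-1080-NT cells for 48 hours at 37 degrees C. Cell viability came from CellTiter-Glo luminescence; curves were classified by r2, response magnitude and activity.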
* hit, by the source's call; ? = inconclusive; . = no result given; [ ] = another dose, or the depositor's remark. Unless noted, calls come from the whole dose curve; as a rule, active = well fitted curve in the direction sought with a large enough effect; inconclusive = small, poorly fitted or top-dose-only effect, or another doubt; inactive = no such curve, though single readings can be large; an effect the other way counts as inactive or inconclusive. Unless noted, % is set by controls: 0 for no effect and ±100 for the full control effect.

SMILES	HT1080 IDH1KD tx	TDP1 cell CPT	IL-1B inflam inh	DT40 TDP1 no CPT	HT1080-NT tox
Cc1cccc(COC(=O)Nc2ccc(NC(=O)c3ccccc3Cl)cc2)c1	-7.4%	-23.7%	-12.2	?	0.5%
CCn1cc(/C=N\NC(=O)c2cc(-c3ccccc3OC)nc3ccccc23)c(C)n1	4.9%	?	-1.9	16.4µM*	6.9%
CNC(=O)COC(=O)/C=C/c1c(C)nn(-c2ccccc2)c1C	19.8%	-26.6%	41.0	?	8.3%
CC1=CC(C)[C@H](/C=N/n2c(=O)[nH]c3c([nH]c4ccc(C)cc43)c2=O)C(C)C1 (stereo partly drawn)	-20.7%	8.2µM*	-5.9	13µM*	-27.4%
C[C@H]1CN([C@@H](C)CO)C(=O)c2cc(Br)cnc2O[C@H]1CN(C)C(=O)Cc1ccccn1	5.2%	0.7%	7.7	-15.7%	2.6%
CCN1CCN(c2cc(C)c3cc(NC(=S)N(C)Cc4ccccc4)ccc3n2)CC1	?	?	-20.4	?	?
CC(=O)c1cccc(CN2CCC(n3nccc3NC(=O)CCCc3ccccc3)CC2)c1	9.3%	-23.2%	14.4	-15.0%	0.4%
Cc1cccc(N2CCN(C(=O)CSc3ccc4c(c3)OCCO4)CC2)c1C	-2.6%	-20.6%	-11.1	-24.5%	2.1%
Cc1occc1-c1nnc(SCCCC(=O)c2ccc(F)cc2)n1C	-1.2%	18.4µM*	-29.7	16.4µM*	-4.4%
COc1ccc(CCNC(=O)c2ccc(Cl)c(S(=O)(=O)N3CCCC3)c2)cc1	-27.1%	18.4µM*	-1.0	23.1µM*	-0.3%
CC(C)(C)OC(=O)N1CCC(c2c(C(=O)N3CCCCC3)cnn2-c2ccc(F)cc2)CC1	.	0.3%	.	?	.
CCCCCCSc1cccc(-c2nc3cc(C)ccn3c2NC2CCCCC2)c1	-3.1%	20.6µM*	-73.9*	16.4µM*	0.1%
Oc1[nH]c2ccc(Br)cc2c1N=NC(=S)Nc1ccc(F)cc1	?	1.3µM*	-1.9	2.91µM*	?
COc1ccc(-c2ccc(C(=O)Nc3ccc(OC)nc3)c3occc23)c(C)c1	?	0.366µM*	7.9	14.6µM*	?
COc1ccc(N2CCN(CCCNC(=O)C3COc4ccccc4C3)CC2)cc1 (stereo not drawn)	.	11.6µM*	.	16.4µM*	.
CC(=O)c1ccccc1OCCCOc1cccc2cccnc12	-9.3%	23.1µM*	15.0	23.1µM*	-10.5%
Nc1cc2sc(-c3ccc(C(=O)O)cc3)nc2cc1Cl	?	8.2µM*	10.1	?	?
Oc1ccccc1/C=N/Nc1ncc(Br)cn1	?	9.2µM*	14.9	7.31µM*	-2.5%
Cc1ccc(S(=O)(=O)NCN2C(=O)c3ccccc3C2=O)cc1	1.6%	-2.5%	0.0	-22.9%	25.0%
COCn1c(-c2ccc(OC)cc2)nc2ccccc21	-21.9%	-11.0%	-20.3	-27.3%	-17.2%
COc1ccc(NC(=O)c2cc(-c3ccccc3)on2)cc1	-1.9%	-5.6%	-12.5	-17.2%	6.0%
COC(=O)[C@]12CCCCC=C1N(Cc1ccc3c(c1)OCO3)C(=O)[C@H](CC(=O)NCCCCc1ccccc1)C2	?	?	-54.6*	?	?
COc1ccc(N(C)S(=O)(=O)c2ccc(Cl)c(C(=O)NCCc3ccc(Cl)cc3)c2)cc1	-12.9%	9.2µM*	-55.5*	11.6µM*	1.7%
COc1ccc(OCC2c3cc(OC)c(OC)cc3CCN2C(=O)c2ccc(F)cc2)cc1 (stereo not drawn)	.	-28.0%	.	?	.
Cc1c(C(=O)NCc2ccc3c(c2)OCCO3)sc(=O)n1Cc1ccc2c(c1)OCO2	1.8%	?	-8.3	?	-16.3%
SMILES	HT1080 IDH1KD tx	TDP1 cell CPT	IL-1B inflam inh	DT40 TDP1 no CPT	HT1080-NT tox
COc1ccc(Br)c2c1-c1nc(NC(=O)c3cccc(C)c3)sc1C2	.	?	.	23.1µM*	.
COc1ccc2c(c1)Cc1sc(NC(=O)c3cccs3)nc1-2	-0.1%	?	-12.5	20.6µM*	?
CCN(CC)S(=O)(=O)c1cccc(C(=O)OCC(=O)NC(C)c2ccccc2)c1 (stereo not drawn)	0.2%	1.4%	9.7	-1.5%	13.1%
CCOc1cc(-c2ccc(OC(=O)c3ccc(C)cc3)c(OC)c2)cc(=O)c2c(C)oc(C)c12	.	5.8µM*	.	5.17µM*	.
CCOC(=O)c1c(C)[nH]c(C)c1S(=O)(=O)NCC(=O)Nc1cccc(C(F)(F)F)c1	.	?	.	-21.7%	.
COc1cc2c(cc1OC)C1C(=O)c3ccc4c(c3OC1CO2)C=CC(C)(C)O4 (stereo not drawn)	.	0.082µM*	.	0.0651µM*	.
CCN1CCN(Cc2ccc(OC)c(OCc3ccccc3)c2)CC1	-0.9%	-18.5%	17.4	?	-0.7%
COc1ccc(-c2cnnn2-c2ccc(NC(=O)c3ccc(S(=O)(=O)N4CCCCC4)cc3)cc2)cc1OC	-14.6%	20.6µM*	-21.8	11.6µM*	-9.4%
CCc1c(C(=O)NNC(=O)Nc2ccc3c(c2)OCO3)csc1C	-14.9%	2.8%	-14.6	0.2%	-8.6%
CCOC(=O)c1c(NC(=O)C2c3ccccc3Oc3ccccc32)sc(C(N)=O)c1C	-6.8%	?	28.5	?	0.6%
CCCNC(=O)COc1nc2ccccc2nc1N1CCOCC1	3.8%	?	2.8	6.8%	10.4%
CCN(CC)S(=O)(=O)c1ccc(OC)c(NC(=O)c2cccs2)c1	-1.5%	-0.5%	-8.8	-16.7%	9.6%
CC(C)(C)NC(=O)NC(=O)CSc1ncccn1	11.8%	-1.3%	-11.8	-18.5%	10.5%
Cc1cccc(N(C)c2nc3ccccc3c3nnc(C)n23)c1	.	?	.	29.1µM*	.
CC1(C)CC(=O)C=C(c2ccc(COC(=O)c3ccccc3)cc2)C1=O	-12.6%	-24.7%	19.2	?	-3.6%
O=c1[nH]c2ccccc2c(O)c1-c1ccccc1[N+](=O)[O-]	-7.9%	?	0.3	-13.1%	18.8%
O=C(NC(CC(=O)N1CCN(c2ccc([N+](=O)[O-])cc2)CC1)c1ccccc1)c1ccccc1Cl (stereo not drawn)	0.1%	?	-15.7	16.4µM*	-5.8%
COc1cccc(NC(=O)Cc2ccccc2)c1	0.6%	-24.4%	-6.7	-14.4%	-0.4%
CC(C)n1ncc2c(C(=O)NCCc3ccc(F)cc3)cc(C3CC3)nc21	2.0%	?	?	23.1µM*	2.3%
Cc1cc(N2CCOCC2)c2c(N)c(Br)cc(C)c2n1	-1.6%	?	?	3.26µM*	-0.5%
